# Assay results published in PubChem BioAssay (EPA / NIEHS).
# Active and inactive are the calls of the source. How the source made its calls: active means hit-call score of the fitted dose curve at least 0.9, where 1 is the maximum; inactive means score below 0.9.
# Experiment: ATG_NF_kB_CIS: Attagene CIS-FACTORIAL HepG2 Assay for human Nuclear Factor Kappa B (NF-kB) (AID 2282991)
# Settings: HepG2 Attagene cis-factorial NF-kB reporter mRNA; actives raise or lower the signal
# Experimental: ATG_CIS is a cell-based, multiplexed-readout assay that uses HepG2, a human liver cell line, with measurements taken at 24 hours after chemical dosing in a 24-well plate.ATG_NF_kB_CIS is one of 52 assay component(s) measured or calculated from the ATG_CIS assay. It is designed to make measurements of mRNA induction, a form of inducible reporter, as detected with fluorescence intensity signals by Reverse transcription polymerase chain reaction (RT-PCR) and Capillary electrophoresis technology.Data from the assay component ATG_NF_kB_CIS was analyzed into 1 assay endpoint. This assay endpoint, ATG_NF_kB_CIS, was analyzed with bidirectional fitting relative to DMSO as the negative control and baseline of activity. Using a type of inducible reporter, measures of mRNA for gain or loss-of-signal activity can be used to understand the reporter gene at the transcription factor-level as they relate to the gene NFKB1. Furthermore, this assay endpoint can be referred to as a primary readout, because this assay has produced multiple assay endpoints where this one serves a reporter gene function. To generalize the intended target to other relatable targets, this assay endpoint is annotated to the dna binding intended target family, where the subfamily is NF-kappa B.
# Human liver HepG2 cells are transiently transfected with multiple reporter transcription units (MRTUs) in 6-well plates using FuGene 6 reagent (Roche; 3 ml FuGene/1 mg DNA). The MRTU constructs are regulated by a cis-regulating element (promoter). […] A major difference between the CIS and TRANS system is that in CIS activities of endogenous TFs are measured, whereas the TRANS assay evaluates changes in activities of exogenous, chimeric NR-Gal4 proteins. […] At the end of 24 hour incubation, total RNA was isolated using TriZol reagent (Invitrogen). The isolated RNA is then reverse-transcribed using oligo(dT) primer and Mo-MLV reverse transcriptase (Invitrogen) with DNAse I (Ambion) treatment for 30 min. The one-tenth of the produced cDNA was amplified by PCR using Taq DNA polymerase (Invitrogen) and two reporter sequence-specific primers. The PCR products were fluorescently labeled by primer extension with 6-arboxyfluorescein (6-FAM) 5'-labeled reporter sequence-specific primer (2 min at 95 C, 20 s at 68 C and 10 min at 72 C) and these products were digested with 5U of HpaI (New England Biolabs) for 2h at 37 C. The fragments were purified using Qiaquick PCR columns (Qiagen), analyzed on an ABI 3130xL genetic analyzer (Applied Biosystems) with peak positions identified by using a set of X-rhodamine (ROX)-labeled MapMarker1000 molecular weight standards (BioVentures). The raw capillary electrophoresis data was processed using Attagraph software (Attagene).
Structure (SMILES),outcome,AC50
O=C(O)CCC(F)(F)C(F)(F)C(F)(F)C(F)(F)C(F)(F)C(F)(F)F,inactive,
O=C(c1cc(O)c(O)c(O)c1)c1ccc(O)c(O)c1O,inactive,
c1cc2cccc3c4cccc5cccc(c(c1)c23)c54,inactive,
C=CC(=O)OCCN(CC)CC,inactive,
CCOC(C)=O,inactive,
C=CC(C)(CCC=C(C)C)OC(C)=O (stereo not given),inactive,
N=C(N)c1ccc(OCCCCCOc2ccc(C(=N)N)cc2)cc1,,87.5 µM (active)
CCCCCc1ccc(O)cc1,inactive,
CC1CCC(C(=O)O)CC1 (stereo not given),inactive,
Nc1cc(Cl)c(-c2cc(Cl)c(N)cc2Cl)cc1Cl,inactive,
FC(OC(F)(F)C(F)(F)C(F)(F)F)C(F)(F)F (stereo not given),inactive,
CCCCCCCCCCCCOC(=O)c1cc(O)c(O)c(O)c1,inactive,
OCCN1CN(CCO)CN(CCO)C1,inactive,
Cc1cc(C(C)(C)C)c(O)c(C(C)(C)C)c1,inactive,
O=P(O)(O)CCC(F)(F)C(F)(F)C(F)(F)C(F)(F)C(F)(F)C(F)(F)C(F)(F)C(F)(F)F,inactive,
O=C(CC(=O)C(F)(F)C(F)(F)C(F)(F)F)c1cccs1,inactive,
CCCCCCOC(=O)c1ccc(O)cc1,,62.5 µM (active)
CCOC(=O)CN[C@@H](C(=O)N1CC[C@H]1C(=O)NCc1ccc(/C(N)=N/O)cc1)C1CCCCC1,inactive,
CCC(C)c1ccccc1O (stereo not given),inactive,
CN(CCO)S(=O)(=O)C(F)(F)C(F)(F)C(F)(F)C(F)(F)C(F)(F)C(F)(F)C(F)(F)C(F)(F)F,inactive,

Structure (SMILES),outcome,AC50
COc1cccc(O)c1,inactive,
CCc1ccccc1O,inactive,
CCCCCCCCCCCCCC[n+]1ccccc1,inactive,
O=P(O)(O)CCC(F)(F)C(F)(F)C(F)(F)C(F)(F)C(F)(F)C(F)(F)F,inactive,
FC(F)(F)N1C(F)(F)C(F)(F)OC(F)(F)C1(F)F,inactive,
Clc1ccc(Nc2nnc(Cc3ccncc3)c3ccccc23)cc1,inactive,
c1ccc2c(c1)CCC2,inactive,
Cc1cc(Cc2cc(C)cc(C(C)(C)C)c2O)c(O)c(C(C)(C)C)c1,inactive,
COC(=O)C(F)(F)C(F)(F)C(F)(F)C(F)(F)C(F)(F)F,inactive,
O=C1Cc2ccccc2N1c1c(Cl)cccc1Cl,inactive,
Oc1cccc2c(O)cccc12,inactive,
O=C(O)C(=O)O,inactive,
CC[N+](CC)(CC)Cc1ccccc1,inactive,
O=CC(F)(F)C(F)(F)C(F)(F)F,inactive,
C=CC(=O)OCCC(F)(F)C(F)(F)C(F)(F)C(F)(F)C(F)(F)C(F)(F)F,inactive,
Cc1ccccc1C(OCCN(C)C)c1ccccc1 (stereo not given),inactive,
FC(F)(F)C(F)(F)C(F)(F)Br,inactive,
C[C@]12CC[C@@H]3c4ccc(O)cc4CC[C@H]3[C@@H]1C[C@@H](O)[C@@H]2O,inactive,
Brc1ccc(Oc2ccc(Br)cc2Br)cc1,inactive,
C=CC(=O)OCCC(F)(F)C(F)(F)C(F)(F)C(F)(F)C(F)(F)C(F)(F)C(F)(F)C(F)(F)F,inactive,
